The source of these data is PubChem BioAssay (NCI).

“And” between values parts separate entries of the source, which are not always exact repeats. Identical values can stand only once. This is part of a sample that, as a whole, favours compounds with a hit. Of some 83,000 tested, about 20% had one in any assay.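 Growth was measured after 48 h exposure to one concentration of compound in 96-well plates. Values under 10 count as active.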 The source made the active and inactive calls.

The test concerns MDA-MB-468 breast. Kind of test: NCI-60 one-dose screen, 48 h (100 = growth as untreated, 0 = no growth, -100 = all killed). The conditions noted are these: 10 µM unless noted.
Consider `C#CCn1cc(C=C2C(=O)NC(=S)NC2=O)c2cc(Cl)ccc21`, for which the growth is 32.5% (inactive).
The same measure for `Fc1ccc(CNc2cccc3[nH]c(C(F)(F)F)nc23)cc1`: 99.7% (inactive).
The same measure for `O=C(CNC(=O)c1cccc2ccccc12)Nc1ccccc1Oc1ccccc1`: 19.7% (inactive); for `c1nc(N2CCOCC2)c2[nH]ccc2n1`: 108% (inactive).
In the case of `C#C[C@]1(O)CC[C@H]2[C@@H]3CC[C@H]4CC(F)(F)CC[C@]4(C)[C@H]3CC[C@@]21C` it was 88.2% (inactive); in that of `COc1ccc(Oc2[nH]n(C3=Nc4ccccc4Sc4ccccc43)c(=O)c2C#N)cc1`, 98.5% (inactive).
As for `CCCCCCCCc1cc(Cl)c(O)c(Cl)c1`, the growth was 119% (inactive).
In the case of `CCN(CC)CCNC(=O)c1ccc(NCN2C(=O)NC(c3ccccc3)(c3ccccc3)C2=O)cc1` it was 101% (inactive) and 111% (inactive); in that of `Cc1c(Cl)cc(-n2c(=O)c3ccccc3c3ccccc3c2=O)cc1Cl`, 128% (inactive).
The same measure for `Cc1cc(/C=C\c2ccc3ccccc3[n+]2C)c(O)c2ncccc12`: -27% (active); for `COc1cccc(N=CNc2cccc(OC)c2)c1`: 107% (inactive); for `N#CN1CC[C@H](C(=O)Nc2ncc(-c3ccccc3)s2)C1`: -49.9% (active).
Regarding `CCOC(=O)c1c(C)nn(CC(O)c2ccccc2)c1NC(=O)Nc1cccc(F)c1` (stereo not given), the growth is 82.6% (inactive).
The same measure for `O=C(O)[C@@H](Cc1ccc2ccccc2c1)NC(=O)n1c2ccccc2c2ccccc21`: 11.9% (inactive); for `CSc1ccc2c(c1)c(CCN)c(C)n2Cc1ccc(Cl)c(Cl)c1`: -67.1% (active); for `CC(C)c1ccc(C(=O)Nc2sc3c(c2C(N)=O)CCC(=O)C3)cc1`: -47.6% (active).
In the case of `O=C1/C(=C/c2ccc(-c3ccc(Br)cc3)o2)SC(=S)N1CCc1ccc(O)cc1` it was 90.2% (inactive); in that of `O=C(OCCCCOC(=O)n1cnc2ccccc21)n1cnc2ccccc21`, 112% (inactive).
Regarding `COc1ccc(-c2nc3ccc(C)cc3c3c2c(=O)n(C)c(=O)n3C)cc1OC`, the growth is 100% (inactive).
In the case of `Clc1ccc2c(NCCCN3CCN(c4nc(N5CCOCC5)nc5ccccc45)CC3)ccnc2c1` it was -74.3% (active).
The same measure for `Cc1cn(-c2nc3c(c(NCc4ccccc4)n2)COCC3)c2cccc(C(N)=O)c12`: 114% [0.5 µM] (inactive).
In the case of `COc1ccc(C2=NN(C(=O)c3cc(OC)c(OC)c(OC)c3)C(c3ccc(N(C)C)cc3)C2)cc1` (stereo not given) it was 22.7% (inactive); in that of `CCCc1n(Cc2ccc3ccccc3c2)c2ccccc2[n+]1Cc1ccc2ccccc2c1`, -44.7% (active).
For the compound `CCOC(=O)C1CCNC(=O)C1=O` (stereo not given), the growth is 99.5% (inactive).
The same measure for `C=C(C=O)[C@@H]1CC[C@]2(CO)CC[C@]3(C)[C@H](CC[C@@H]4[C@@]5(C)CCCNC(C)(C)[C@@H]5CC[C@]43C)[C@@H]12`: 48.6% (inactive); for `COc1cccc(C(=O)O)c1OC`: 105% (inactive).
In the case of `CN1CCC[C@@H]1CCO[C@](C)(c1ccccc1)c1ccc(Cl)cc1` it was -10.5% (active); in that of `CC(=O)Nc1nc(C)c(C(=O)N/N=C/N2CCOCC2)s1`, 116% (inactive).
For `CC(C)(C)c1ccc(N2CSC(=S)N(c3ccc(C(C)(C)C)cc3)C2)cc1`, the growth is 111% (inactive).
The same measure for `C=C(C[n+]1ccccc1)[C@@H]1CC[C@]2(C(=O)OC)CC[C@]3(C)[C@H](CC[C@@H]4[C@@]5(C)CC[C@H](O)C(C)(C)[C@@H]5CC[C@]43C)[C@@H]12`: 86.3% (inactive); for `COc1ccc2oc(=O)cc(CN3C(=O)S/C(=C\c4ccc(Cl)cc4)C3=O)c2c1`: 101% (inactive); for `Clc1ccc(/C=C2\CCCC3C2=Nc2ccccc2NC3c2ccc(Cl)cc2)cc1` (stereo not given): 60% (inactive).
Regarding `CCCCCCCC/C=C/CCCCCCCC1=NC(C)(C)CN1CC(C)O` (stereo not given), the growth was 46.7% (inactive).
In the case of `CCOC(=O)c1cnc2sc(-c3ccc(OC)cc3)nc2c1Cl` it was 90.4% (inactive); in that of `COc1ccc(NC(=O)CSc2nnc(-c3cc(-c4ccccc4)nc4ccccc34)n2-c2ccccc2)cc1`, 97.3% (inactive).
With `CCc1ccc(Nc2ncnc3c2cnn3-c2cccc(Br)c2)cc1`, the growth is 91% (inactive).
Regarding `COc1cc(CNC(=O)/C=C/C=C/c2ccc3c(c2)OCO3)ccc1OCc1cn(-c2ccc(Cl)c(Cl)c2)nn1`, the growth was -68.1% (active).
The same measure for `CCCC(O)Cn1ncc(C(=O)OCC)c1NC(=O)NCc1cccc(F)c1` (stereo not given): 97.3% (inactive).
In the case of `CS(=O)(=O)OCC1NC(=O)C(COS(C)(=O)=O)NC1=O` (stereo not given) it was 87% (inactive) and 79.3% (inactive); in that of `CCN(CC)CCOc1ccc(C(=O)/C=C\c2ccc(Cl)cc2Cl)cc1`, 39.8% (inactive).
